# Results taken from PubChem BioAssay.
# “And” between values parts separate entries of the source, which are not always exact repeats. Equal entries are not always repeated. Records with an inconclusive call do not appear. The source made the active and inactive calls. Unless noted, the rule behind the calls is not given here.
# Legend:
# [1] = test system: Neuropilin-2 / VEGF-C interaction (human); experiment: small molecules blocking Neuropilin-2/VEGF-C interaction – biochemical, microplate binding format, z-score (AID 743281); conditions: microplate NRP2/VEGF-C binding assay; stronger effect = lower value
# [2] = test system: Aerobactin synthetase IucA (Klebsiella pneumoniae); experiment: inhibition of K. pneumoniae IucA enzyme – biochemical, Tocris library, absorbance (AID 1345561); conditions: purified IucA enzyme assay, absorbance (OD) read-out; stronger effect = lower value;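 tested at 8 µM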;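 note: 100% = enzyme without compound and 0% = no enzyme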
# [3] = galactose survival enhancers in mitochondrial complex I cybrids – cell-based, galactose medium, ATP luminescence, primary screen (AID 1645843;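 active = z-score of at least 1.8 in each of two replicates, scored against plate mean and spread of sample wells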;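 note: positive z means more ATP and so rescue of galactose-driven cybrid death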); conditions: complex I mutant cybrid cells, 72 h, stronger effect = higher value
# [4] = viability loss in pontine glioma line – cell-based, SU-DIPG-XVII, MIPE5.0, CellTiter-Glo, qHTS, dose response (AID 1347060; cut-off not given, nearly all actives have AC50 up to about 26 µM); conditions: CellTiter-Glo ATP luminescence
# [5] = viability loss in pontine glioma line – cell-based, SU-DIPG-XIII, MIPE4.0, CellTiter-Glo, qHTS, dose response (AID 1347061; cut-off not given, nearly all actives have AC50 up to about 37 µM;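 note: cells exposed to compound for 48 hours before readout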); conditions: CellTiter-Glo ATP luminescence
# [6] = viability loss in pontine glioma line – cell-based, JHH-DIPG-1, MIPE4.0, CellTiter-Glo, qHTS, dose response (AID 1347062; cut-off not given, nearly all actives have AC50 up to about 27 µM); conditions: JHH-DIPG-1 viability, CellTiter-Glo ATP luminescence
# [7] = viability loss in pontine glioma line – cell-based, SU-DIPG-IV, MIPE4.0, CellTiter-Glo, qHTS, dose response (AID 1347063; cut-off not given, nearly all actives have AC50 up to about 30 µM;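 note: compound exposure lasted 48 hours before the viability readout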); conditions: CellTiter-Glo ATP luminescence
# [8] = viability loss in pontine glioma line – cell-based, SU-DIPG-XIII, MIPE5.0, CellTiter-Glo, qHTS, dose response (AID 1347064; cut-off not given, nearly all actives have AC50 up to about 23 µM); conditions: CellTiter-Glo ATP luminescence
# [9] = viability loss in pontine glioma line – cell-based, SU-DIPG-XXV, MIPE5.0, CellTiter-Glo, qHTS, dose response (AID 1347065; cut-off not given, nearly all actives have AC50 up to about 26 µM;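 note: cells exposed to compound for 48 hours before ATP readout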); conditions: CellTiter-Glo ATP luminescence
# [10] = growth inhibition of DIPG cells – cell-based, MIPE4.0 library, CellTiter-Glo luminescence, qHTS (AID 1347066; cut-off not given, nearly all actives have AC50 up to about 30 µM;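 note: cells exposed to compound for 48 hours before readout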); conditions: SU-DIPG-VI viability, CellTiter-Glo ATP luminescence
# [11] = JHH-DIPG-1 glioma cell viability, MIPE5.0 library, CellTiter-Glo luminescence, qHTS (AID 1347067; cut-off not given, nearly all actives have AC50 up to about 26 µM;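 note: cells exposed to compound for 48 hours before readout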); conditions: JHH-DIPG-1 glioma viability, CellTiter-Glo ATP luminescence
# [12] = growth inhibition of DIPG cells – cell-based, MIPE5.0 library, qHTS (AID 1347068; cut-off not given, nearly all actives have IC50 up to about 30 µM); conditions: SU-DIPG-XXV viability
# [13] = target: NAD(+) hydrolase SARM1 (Homo sapiens) (UniProt Q6SZW1); experiment: blocking NAD cleavage by SARM1 SAM-TIR – cell lysate, NAD-Glo luminescence (AID 1508614;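 active = compound whose remaining NAD level is above about 45 nM, limit read from the data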;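 note: higher remaining NAD means stronger inhibition of SARM1 NADase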); conditions: SAM-TIR HEK293T lysate NADase, at 1 µM, stronger effect = higher value
# [14] = target: Mitogen-activated protein kinase 7 (Homo sapiens) (UniProt Q13164); experiment: Gal4-ERK5 driven luciferase induction – cell-based, HTS, primary screen (AID 1508626;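 active = luciferase signal above three times the same-plate solvent-only control wells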;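 note: luciferase driven by Gal4-ERK5 fusion binding five Gal4 sites before minimal TATA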); conditions: HeLa Gal4-ERK5 transactivation, 18 h, at 5 µM, stronger effect = higher value
# [15] = blockers of cellular phospholipid synthesis – cell-based, LOPAC library, screen 4, primary screen (AID 1347384); conditions: animal cells, phospholipid biosynthesis inhibition screen; at 10 µM
# [16] = growth inhibition, single agents and combos, ICB984, cell-based, cisplatin or BGB combos, synergistic combos for chromothripsis tumors (AID 1671451); conditions: ICB984 medulloblastoma cells, drug combinations, stronger effect = higher value;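 note: cells exposed for 96 hours before readout; 0% = vehicle DMSO and 100% = killing by high DMSO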
# [17] = compounds altering HSF1 focus formation in cells – imaging, Selleck Cancer Library (AID 1347162; in the data active = plate-normalised HSF1 focus index below about 0.46); conditions: human cells, HSF1 nuclear foci imaging, at 10 µM; SSMD: measured here: HSF1 foci SSMD mean; cell count: measured here: cell number; plate-normalised HSF1 focus index: stronger effect = lower value
# [18] = compounds altering circadian rhythm period length – cell-based, LOPAC library, luminescence reporter (AID 2774); conditions: circadian reporter cells, at 7 µM, actives lie on both sides;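 note: values are relative to mean of DMSO wells on each plate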
# [19] = test system: Hepatitis C virus NS3 helicase; experiment: blockers of NS3h binding to ssDNA – biochemical, fluorescence polarization, LOPAC1280 library, primary screen (AID 687035; in the data active = inhibition above about 37%); conditions: Purified HCV NS3 helicase, Cy5-dT15 ssDNA binding fluorescence polarization; stronger effect = higher value; concentration not given here
# [20] = compounds altering Cy5-DNA-NS3h complex signal – biochemical, LOPAC1280, artefact control for HCV NS3 helicase inhibitor project (AID 687037); conditions: Cy5-DNA-NS3h complex fluorescence interference counterscreen
# Sequence of Mitogen-activated protein kinase 7 (Homo sapiens) (Q13164 whole entry, looked up, the tested form may be a part): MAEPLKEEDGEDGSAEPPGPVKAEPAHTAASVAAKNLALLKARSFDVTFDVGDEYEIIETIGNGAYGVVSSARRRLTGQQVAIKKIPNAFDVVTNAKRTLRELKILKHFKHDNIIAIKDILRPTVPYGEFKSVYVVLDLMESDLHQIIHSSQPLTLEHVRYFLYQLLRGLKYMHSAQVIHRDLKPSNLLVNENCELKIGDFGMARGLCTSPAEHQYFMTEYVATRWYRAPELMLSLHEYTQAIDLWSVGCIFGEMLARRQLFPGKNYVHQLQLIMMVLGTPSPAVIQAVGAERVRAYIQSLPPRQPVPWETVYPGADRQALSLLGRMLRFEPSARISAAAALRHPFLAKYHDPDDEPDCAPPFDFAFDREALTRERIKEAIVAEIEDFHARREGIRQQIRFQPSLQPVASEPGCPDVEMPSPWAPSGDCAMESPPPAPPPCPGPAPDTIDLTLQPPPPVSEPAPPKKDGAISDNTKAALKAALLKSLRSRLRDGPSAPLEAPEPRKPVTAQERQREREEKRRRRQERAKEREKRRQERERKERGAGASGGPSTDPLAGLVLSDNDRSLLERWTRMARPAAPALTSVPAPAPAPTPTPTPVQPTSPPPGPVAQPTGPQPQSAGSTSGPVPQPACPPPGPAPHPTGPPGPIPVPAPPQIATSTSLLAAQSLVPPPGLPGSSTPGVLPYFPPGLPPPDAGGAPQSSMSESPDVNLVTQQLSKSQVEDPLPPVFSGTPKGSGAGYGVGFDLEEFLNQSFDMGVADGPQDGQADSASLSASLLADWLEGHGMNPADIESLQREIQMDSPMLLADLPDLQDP
# Sequence of NAD(+) hydrolase SARM1 (Homo sapiens) (Q6SZW1 whole entry, looked up, the tested form may be a part): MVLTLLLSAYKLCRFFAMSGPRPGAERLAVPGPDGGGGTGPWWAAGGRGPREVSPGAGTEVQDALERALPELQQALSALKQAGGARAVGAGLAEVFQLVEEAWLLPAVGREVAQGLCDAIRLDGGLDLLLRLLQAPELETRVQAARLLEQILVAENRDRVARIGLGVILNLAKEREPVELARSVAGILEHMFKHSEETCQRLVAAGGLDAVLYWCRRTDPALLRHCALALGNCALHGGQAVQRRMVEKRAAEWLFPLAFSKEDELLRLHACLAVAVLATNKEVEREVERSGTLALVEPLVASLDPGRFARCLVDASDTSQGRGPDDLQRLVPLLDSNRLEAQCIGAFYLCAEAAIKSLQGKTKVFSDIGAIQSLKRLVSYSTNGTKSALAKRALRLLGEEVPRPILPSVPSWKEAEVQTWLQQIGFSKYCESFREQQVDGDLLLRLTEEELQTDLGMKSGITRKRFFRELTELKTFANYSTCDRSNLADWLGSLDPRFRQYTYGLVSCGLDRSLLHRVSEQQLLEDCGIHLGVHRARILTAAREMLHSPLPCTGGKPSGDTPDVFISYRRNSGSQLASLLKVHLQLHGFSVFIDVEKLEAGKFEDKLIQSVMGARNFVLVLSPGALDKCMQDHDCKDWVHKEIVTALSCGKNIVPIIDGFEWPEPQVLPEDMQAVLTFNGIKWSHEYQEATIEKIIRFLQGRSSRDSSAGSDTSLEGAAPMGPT
structure (smiles),measurement,setting,value
Cc1cccc(CCN2CCC(C(=O)c3ccc(NS(C)(=O)=O)cc3)CC2)n1,z-score,[1],-0.668 (inactive)
same,remaining activity,[2],104% (inactive)
same,z-score,[3],0.46 (inactive) and -0.045 (inactive)
CN1CC(=O)N2[C@H](c3ccc4c(c3)OCO4)c3[nH]c4ccccc4c3C[C@@H]2C1=O,z-score,[1],1.08 (inactive)
same,outcome,[4],inactive
same,outcome,[5],inactive
same,outcome,[6],inactive
same,outcome,[7],inactive
same,outcome,[8],inactive
same,outcome,[9],inactive
same,outcome,[10],inactive
same,outcome,[11],inactive
same,outcome,[12],inactive
same,remaining NAD,[13],10 nM (inactive)
same,luciferase signal,[14],40 AU (inactive)
O=c1[nH]c(=O)n(C2CCCO2)cc1F (configuration not stated),z-score,[1],-1.02 (inactive)
same,outcome,[4],inactive
same,outcome,[5],inactive
same,outcome,[6],inactive
same,outcome,[7],inactive
same,outcome,[8],inactive
same,outcome,[9],inactive
same,outcome,[10],inactive
same,outcome,[11],inactive
same,outcome,[12],inactive
same,outcome,[15],inactive
same,z-score,[3],1.17 (inactive) and 0.3 (inactive)
same,inhibition,"[16]; BGB IC20 combo, at 0.005 µM",-7.2% and -19%
same,inhibition,"[16]; BGB IC40 combo, at 0.005 µM",-14.4% and -20.1%
same,inhibition,"[16]; BGB IC40 combo, at 0.05 µM",3.65% and -15.9%
same,inhibition,[16]; at 0.5 µM,-2.47% (inactive) and -35.6% (inactive)
same,inhibition,"[16]; cisplatin combo, at 0.05 µM",-0.171% and -21.9%
same,inhibition,"[16]; cisplatin combo, at 0.5 µM",-9.38% and -50%
same,inhibition,"[16]; cisplatin combo, at 5 µM",-27.4% and -5.1%
same,inhibition,"[16]; measured here: 5 uM single agent, at 5 µM",1.9% and -33.4%
COc1c(N2C[C@@H]3CCCN[C@@H]3C2)c(F)cc2c(=O)c(C(=O)O)cn(C3CC3)c12,z-score,[1],-1.5 (inactive)
same,outcome,[5],inactive
same,outcome,[6],inactive
same,outcome,[7],inactive
same,outcome,[8],inactive
same,outcome,[9],inactive
same,outcome,[11],inactive
same,outcome,[12],inactive
same,remaining NAD,[13],10 nM (inactive)
same,luciferase signal,[14],64 AU (inactive)
CN1[C@@H]2CCC[C@H]1CC(NC(=O)c1nn(C)c3ccccc13)C2 (some centres not stated),z-score,[1],1.21 (inactive)
same,outcome,[4],inactive
same,outcome,[5],inactive
same,outcome,[6],inactive
same,outcome,[8],inactive
same,outcome,[9],inactive
same,outcome,[10],inactive
same,outcome,[11],inactive
same,outcome,[12],inactive
same,remaining NAD,[13],10 nM (inactive)
same,z-score,[3],0.01 (inactive)
CN(C)CCOc1ccc(/C(=C(/CCCl)c2ccccc2)c2ccccc2)cc1,z-score,[1],-0.537 (inactive)
same,outcome,[5],inactive
same,outcome,[6],inactive
same,AC50,[9],20.9 µM (active)
same,outcome,[10],inactive
same,SSMD,[17],-11.1
same,cell count,[17],3260
same,plate-normalised HSF1 focus index,[17],0.417 (inactive)
same,remaining NAD,[13],10 nM (inactive)
same,z-score,[3],-2.31 (inactive)
COc1ccc2[nH]c(S(=O)Cc3ncc(C)c(OC)c3C)nc2c1 (configuration not stated),outcome,[1],inactive
same,outcome,[11],inactive
same,outcome,[12],inactive
same,z-score,[3],0.665 (inactive)
O=C(c1ccc(OCCN2CCCCC2)cc1)c1c(-c2ccc(O)cc2)sc2cc(O)ccc12,period change,[18],0.135 h (inactive)
same,inhibition,[19],-6% (inactive)
same,fluorescence ratio (interference),[20],0.9 (inactive)
same,remaining activity,[2],120% (inactive)
same,outcome,[4],inactive
same,outcome,[11],inactive
same,SSMD,[17],2.22
same,cell count,[17],6850
same,plate-normalised HSF1 focus index,[17],1.11 (inactive)
same,outcome,[15],inactive
same,remaining NAD,[13],10 nM (inactive)
same,luciferase signal,[14],76 AU (inactive)
Cc1cnc(C(=O)NCCc2ccc(S(=O)(=O)NC(=O)NC3CCCCC3)cc2)cn1,period change,[18],0.035 h (inactive)
same,inhibition,[19],-1% (inactive)
same,fluorescence ratio (interference),[20],1 (inactive)
same,outcome,[6],inactive
same,outcome,[8],inactive
same,outcome,[9],inactive
same,outcome,[10],inactive
same,outcome,[11],inactive
same,outcome,[12],inactive
same,outcome,[15],inactive
same,remaining NAD,[13],10 nM (inactive)
same,z-score,[3],1.17 (inactive) and 0.66 (inactive) and 1.06 (inactive)
C/C(=C\C(=O)OCCCCCCCCC(=O)O)C[C@@H]1OC[C@H](C[C@@H]2O[C@H]2[C@@H](C)[C@H](C)O)[C@@H](O)[C@H]1O,remaining NAD,[13],10 nM (inactive)
same,luciferase signal,[14],48 AU (inactive)
same,z-score,[3],-1.42 (inactive)
COC(=O)C[C@](O)(CCCC(C)(C)O)C(=O)O[C@@H]1C(OC)=C[C@]23CCCN2CCc2cc4c(cc2[C@H]13)OCO4,outcome,[1],inactive
same,remaining activity,[2],98.2% (inactive)
same,z-score,[3],-0.84 (inactive)
O=C1CN2Cc3c(ccc(Cl)c3Cl)N=C2N1,outcome,[1],inactive
same,outcome,[4],inactive
same,outcome,[5],inactive
same,outcome,[6],inactive
same,outcome,[8],inactive
same,outcome,[9],inactive
same,outcome,[11],inactive
same,outcome,[12],inactive
same,SSMD,[17],2.08 and 2.35
same,cell count,[17],7390 and 7000
same,plate-normalised HSF1 focus index,[17],1.08 (inactive) and 1.14 (inactive)
same,remaining NAD,[13],10 nM (inactive)
same,luciferase signal,[14],40 AU (inactive)
same,z-score,[3],0.465 (inactive) and 0.535 (inactive)
COc1ccc(C[C@H](C)NC[C@@H](O)c2ccc(O)c(NC=O)c2)cc1,z-score,[1],-0.584 (inactive)
same,remaining activity,[2],116% (inactive)
same,z-score,[3],-0.475 (inactive)
